Compounds with a hit are over-represented: about 15% of the library has one in this group of screens.
ALOX12 inh: inhibitors of human 12S-lipoxygenase ALOX12; P18054; purified 12hLO, xylenol orange hydroperoxide absorbance; Potency, µM (highest dose often 108 µM), inactives show at the top dose activity change, negative = inhibition, hits mostly inhibitors; actives 1.1% (n = 580,000)
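Purified human 12hLO (150 nM final) in 25 mM Hepes, 0.01% Triton X-100, pH 7.0 was preincubated 15 min at room temperature with compound. Then 40 uM arachidonic acid was added, 30 min. Hydroperoxide was read by Fe-XO absorbance ratio 573/405 nm.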
TDP1 cell noCPT: qHTS for Inhibitors of human tyrosyl-DNA phosphodiesterase 1 (TDP1): qHTS in cells in absence of CPT; actives 15% (n = 420,000); Potency, µM (series often up to 46.2 µM), without a hit: top-dose activity change, negative = growth inhibition, most hits filed as inhibitors; DT40 Tdp1-/- hTDP1 cells, no CPT, ATP luminescence, 48 h; also: nearly all actives have a fitted effect of over 55% in size
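Camptothecin absent (DMSO only). Human TDP1-complemented DT40 knockout cells, 400 cells/well, 37 °C for minimum 48 hr; ATP measured via CellTiter-Glo, 30 min dark incubation, luminescence.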
RORgamma inh: blocks mouse ROR gamma transcriptional activity; Drosophila S2 Gal4-RORgamma UAS-luciferase reporter, 20 h; actives 5.4% (n = 310,000); P51450; AID 2551; Potency, µM (highest dose often 53.6 µM), inactives show at the highest dose activity change, negative = inhibition, usual class: inhibitors; also: nearly all actives have a fitted effect of over 60% in size
Target sequence (P51450 whole entry, looked up, the tested form may be a part): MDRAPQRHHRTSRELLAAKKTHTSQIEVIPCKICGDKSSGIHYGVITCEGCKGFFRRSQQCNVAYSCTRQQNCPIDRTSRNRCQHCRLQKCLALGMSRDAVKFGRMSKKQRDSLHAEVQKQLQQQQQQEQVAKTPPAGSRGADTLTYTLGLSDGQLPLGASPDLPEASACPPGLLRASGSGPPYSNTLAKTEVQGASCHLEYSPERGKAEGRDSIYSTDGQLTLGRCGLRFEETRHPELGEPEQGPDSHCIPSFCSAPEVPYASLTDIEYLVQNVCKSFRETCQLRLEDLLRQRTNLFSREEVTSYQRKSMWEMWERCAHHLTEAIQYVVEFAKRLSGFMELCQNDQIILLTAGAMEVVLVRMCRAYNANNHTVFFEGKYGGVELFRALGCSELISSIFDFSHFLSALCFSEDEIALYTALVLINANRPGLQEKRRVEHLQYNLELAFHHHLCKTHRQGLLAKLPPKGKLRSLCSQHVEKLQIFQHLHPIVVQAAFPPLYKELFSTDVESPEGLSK
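Stable Schneider cell line, Gal4 DNA-binding domain fused to ROR gamma, UAS-luciferase. Cmpd 1 hr RT → CuSO4 700 uM final → 20 hr RT → luciferase reagent 10 min → luminescence.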
Gal4-VP16 FLuc: counter-screen for ROR gamma inhibitors: Gal4-VP16 reporter; Drosophila S2 Gal4-VP16 UAS-luciferase, luminescence, 20 h; Potency, µM (titrated, usually from 53.6 µM), for the others: at the highest dose activity, negative = inhibition, most hits filed as inhibitors; actives 3.5% (n = 310,000); AID 2546;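 also: Gal4-VP16 expression switched on by copper sulfate through the metallothionein promoter; nearly all actives have a fitted effect of over 50% in size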
ELG1 repair inh: blocks ELG1-dependent DNA repair in HEK293T cells. Potency, µM (titrated, usually from 46.1 µM), inactives show at the highest dose activity change, negative = inhibition, usual class: inhibitors. HEK293T ELG1-luciferase reporter, luminescence, 16 h; DNA damage induced by 5-fluorouridine. actives 2.3% (n = 330,000); also: nearly all actives have a fitted effect of over 55% in size
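Luminescence from the luciferase reporter, measured 30 min after ONE-Glo reagent at room temperature, was the read-out. Beforehand, 2,000 cells per well were exposed for 16 hr at 37 °C to 5-fluorouridine together with compound or vehicle.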
DT40 TDP1 CPT: DT40-hTDP1 cell growth loss with CPT; chicken DT40 Tdp1-/-;hTDP1 cells + 20 nM CPT, ATP luminescence, 48 h; Potency, µM (doses to about 46.2 µM), inactives show at the highest dose activity change, negative = growth inhibition, usual class: inhibitors; actives 12% (n = 420,000); also: nearly all actives have a fitted effect of over 55% in size
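Chicken DT40 Tdp1-/- cells complemented with human TDP1, 400 cells/well, exposed to compounds plus 20 nM camptothecin for at least 48 h at 37 C; viability read as ATP content by CellTiter-Glo luminescence.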
* marks the source's active call; other numbers are inactive results; ? = inconclusive; . = not tested or not shown; [ ] = another dose, or the depositor's remark. Calls follow the shape of the dose curve; as a rule, active = well fitted curve in the direction sought with a large enough effect; inconclusive = small, poorly fitted or top-dose-only effect, or another doubt; inactive = no such curve, though single readings can be large; an effect the other way counts as inactive or inconclusive. % is scaled to controls: 0 for no effect and ±100 for the full control effect; potency is read from the fitted curve at half-maximal effect.

SMILES	ALOX12 inh	TDP1 cell noCPT	RORgamma inh	Gal4-VP16 FLuc	ELG1 repair inh	DT40 TDP1 CPT
O=C(/C=C/c1cccc([N+](=O)[O-])c1)Nc1cccc(NC(=O)c2cccs2)c1	-9%	18µM*	?	-2%	18µM*	5.8µM*
COc1ccc(N(C(=O)c2ccco2)S(=O)(=O)c2ccc3c(c2)oc(=O)n3C)cc1	-22%	.	.	.	.	.
COc1ccc(OC)c(NC(=O)c2ccc(OCC(=O)N3CCOCC3)c(OC)c2)c1	-18%	?	.	.	-13%	-29%
O=C1OCC(CC2=C(O)C(=O)OC2)=C1O	-8%	-7%	.	.	.	3%
O=C(N/N=C/c1ccc(Cl)cc1Cl)c1ccncc1	0%	0%	-27%	-14%	14%	15%
O=C(Cc1csc(-c2cccs2)n1)Oc1ccc(Cl)c2ccccc12	2%	.	.	.	.	.
CNC(=S)N(Cc1cccs1)Cc1cc2ccc(OC)cc2[nH]c1=O	-28%	18µM*	13%	2%	?	?
CCOC(=O)N1CCC(NC(=O)c2ccc3c(c2)sc2nc(-c4cccc(OC)c4)cn23)CC1	.	.	-8%	4%	2.9µM*	.
O=C(c1nc2sccn2c1Br)N1CCC(N2CCCCCC2=O)CC1	11%	.	.	.	.	.
O=C([C@@H]1C[C@H](Oc2cccnc2)CN1C(=O)NC1CCCCC1)N1CCOCC1	76%	.	.	.	.	.
O=C(Cc1ccccc1)Nc1cc(C(=O)c2ccccc2)ccc1N1CCOCC1	-49%	-86%	-1%	8%	26µM*	-70%
COc1cccc(-c2nnc(-c3ccccc3NC(=O)c3ccc(F)cc3F)o2)c1	0%	-19%	.	.	.	-4%
Cc1cccc(OCCNC(=S)NC(=O)c2cncc(Br)c2)c1	-14%	-22%	5µM*	6.3µM*	2%	6%
CC1=C(C(=O)N2CCCC(N3CCN(c4cccc(C(F)(F)F)c4)CC3)C2)OCCO1 (stereo not drawn)	-37%	?	-1%	-3%	-17%	?
CCCN(CCC)C(=O)c1ccc2c(=O)n(Cc3ccco3)c(=S)[nH]c2c1	?	-17%	3.2µM*	?	-14%	?
CN(CC(=O)Nc1cccc(F)c1)Cc1ncc(-c2ccc(F)cc2)o1	22%	.	.	.	.	.
Cc1cccc(C(=O)N2CCC(=O)N(C(COCc3cccc(C(F)(F)F)c3)Cc3ccccc3)CC2)c1 (stereo not drawn)	-8%	?	29%	9%	?	29µM*
Cc1onc(-c2ccccc2)c1-c1nnc(CN2CCN(CC(=O)N3CCOCC3)CC2)o1	7%	.	.	.	.	.
Cc1cccc2cc3c(NC(=O)c4ccccn4)nn(C)c3nc12	-2%	9.2µM*	2µM*	4µM*	4%	?
Cc1nn(C(C)C(=O)N2CCN(c3ccccn3)CC2)c(=O)c2cc3occc3n12 (stereo not drawn)	0%	-6%	29%	4%	.	-4%
CCOC(=O)[C@]12CCCC=C1N(Cc1ccc(Cl)cc1Cl)C(=O)[C@H](CC(=O)NCc1cccc(C(F)(F)F)c1)C2	-2%	18µM*	.	.	.	15µM*
O=C(CNC(=O)c1ccc2c(c1)OCO2)N/N=C/c1cc(Br)ccc1O	9%	8.2µM*	20µM*	?	-26%	8.2µM*
CC(C)C(c1nnnn1Cc1ccc2c(c1)OCO2)N1CCN(c2ccccc2)CC1 (stereo not drawn)	0%	21µM*	1%	-4%	0%	-15%
Cc1cccc(NC(=O)c2c(NC(=O)c3cccs3)sc3c2CCC(C)C3)c1 (stereo not drawn)	?	10µM*	.	.	.	23µM*
COc1ccc(C(CC(=O)N2CCC(OC)CC2)c2ccccc2)cc1 (stereo not drawn)	9%	.	.	.	.	.
SMILES	ALOX12 inh	TDP1 cell noCPT	RORgamma inh	Gal4-VP16 FLuc	ELG1 repair inh	DT40 TDP1 CPT
S=C(Nc1ccccc1)Nc1nc2ccccc2n1CCOc1ccccc1	?	16µM*	1.1µM*	7.1µM*	0%	18µM*
Cc1nc(C)c(C(=O)N2CCC3(CC2)CN(c2ncccn2)CC3CO)s1 (stereo not drawn)	33%	.	.	.	.	.
Cc1ccccc1[S+](=O)([O-])N1CCC2OCCN(Cc3ccccc3F)C(=O)C2C1 (stereo not drawn)	2%[176 µM]	.	.	.	.	.
Cc1ccc(C(C)C)c(OCc2ccc(C(=O)N/N=C/c3ccc(O)cc3O)cc2)c1	-9%	18µM*	6.3µM*	7.1µM*	?	?
S=C(NCC1CCCO1)Nc1ccccc1Cl (stereo not drawn)	-21%	8%	?	16%	8%	-5%
Cc1cccc(NC(=S)NNc2cccc(Cl)c2)c1	?	18µM*	2µM*	?	0%	16µM*
COc1cccc(/C=N/Nc2nc(C)cc(=O)[nH]2)c1OC	?	-4%	-3%	-5%	?	-4%
N#CCCN(Cc1ccccc1)C(=S)Nc1ccc(F)cc1	95%	-18%	0%	-7%	11%	-8%
CCOC(=O)c1cccc(NC(=O)CSc2nc3ccccc3c(=O)n2CCOC)c1	-15%	21µM*	5%	0%	21µM*	?
O=C(NC1CCCCCC1)c1ccc2c(c1)sc1nc(-c3ccccc3)cn12	-17%	16µM*	.	.	.	9.2µM*
COc1cc2c(cc1OC)C(COc1cc(C)cc(C)c1)N(C(=O)c1ccc(S(=O)(=O)N3CCCC3)cc1)CC2 (stereo not drawn)	7%	-22%	.	.	.	?
CC1CCN(c2ccccc2NC(=S)NC(=O)c2ccc(-c3cccc([N+](=O)[O-])c3)o2)CC1	?	?	1µM*	-3%	9%	?
CC(=O)C(C(C)=O)c1c(Cl)c(O)c(O)c2c(C(=O)c3ccccc3)coc12	?	3.7µM*	16µM*	?	?	4.6µM*
Cn1cnc2c1c(=O)n(CC(=O)NC13CC4CC(CC(C4)C1)C3)c(=O)n2C	12%	.	.	.	.	.
CC1(C(=O)NCc2ccccc2Br)CCN1C(=O)Cc1ccc(-c2ccccc2)cc1 (stereo not drawn)	9%	?	.	.	.	?
COC(=O)c1ccc2nc(C)cc(Nc3ccc(N(C)C)cc3)c2c1	-15%	?	?	-2%	-11%	-1%
CCN(CC)CCNC(=O)c1[nH]c2ccc(OCc3ccccc3)cc2c1C	?	?	13µM*	-17%	7%	?
CCOc1ccc2nc(NC(=O)c3cccc(-c4cc5ccccc5oc4=O)c3)sc2c1	?	23µM*	11µM*	11µM*	1%	?
